Experimental data published in PubChem BioAssay.
Calls of active or inactive are those of the source.

What was measured:
Albumin (Bos taurus) = Albumin (Bos taurus) (UniProt P02769); test: bovine serum albumin binders on microarray, profiling panel, artefact control for SMM control protein annotation, biochemical, small-molecule microarray, Alexa647 label, 635/667 nm fluorescence (AID 1118); details: BSA-A647 binding, fluorescence 635 nm, higher = more signal;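 further: score merges 667 nm emission intensity and signal-to-noise per printed compound spot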
[1] = small-molecule microarray binders of probe aXIP, primary screen, biochemical, NeuroSMM set, 635/667 nm fluorescence (AID 1119); details: higher = more signal, called active from +8 up or from −8 down;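 further: probe is the protein aXip251-270 applied at 1 µg/mL to compound-printed slides; binding of probe to printed compounds measured as 667 nm fluorescence plus signal to noise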
[2] = small-molecule binders of probe aNOTCH3, primary screen, biochemical, small-molecule microarray, 635/667 nm fluorescence (AID 1120); details: higher = more signal;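 further: probe is a biotin-tagged antibody raised against NOTCH3 rather than NOTCH3 protein; score merges spot fluorescence near 667 nm with spot signal to noise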
[3] = small-molecule binders of probe aNOTCH2, primary screen, biochemical, small-molecule microarray, 635/667 nm fluorescence (AID 1121); details: higher = more signal;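 further: score merges feature fluorescence read at 667 nm with its signal to noise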
[4] = target: Carbonic anhydrase 2 (Homo sapiens) (UniProt P00918); test: CAII small-molecule binders, profiling panel, biochemical, small-molecule microarray, Alexa647-labelled CAII (AID 1122); details: CAII-A647 binding fluorescence, higher = more signal
[5] = COS7 lysate on small-molecule microarray, probe aHis, 635 nm (AID 1123); details: COS7 cell lysate, fluorescence, higher = more signal;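 further: z-score combines 667nm fluorescence intensity with signal-to-noise per printed compound spot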
[6] = compound binding in COS7 lysate, probe aLAP1, primary screen, cell lysate, small-molecule microarray (AID 1124); details: probe aLAP1, fluorescence, higher = more signal;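 further: lysate comes from COS7 cells expressing LAP1 and is applied at 0.3 µg/mL; score merges spot fluorescence near 667 nm with signal-to-noise over triplicate slides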
Sam68 (KHDRBS1) = test: Sam68 small-molecule binders, primary screen, biochemical, small-molecule microarray, 635 nm fluorescence (AID 1125); details: small-molecule microarray binding, higher = more signal;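 further: score merges 667 nm channel intensity with signal to noise over triplicate slides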
[7] = tested on: Chordin-like protein 2 (CHRDL2); test: CHRDL2 small-molecule binders, primary screen, biochemical, small-molecule microarray, 635 nm fluorescence (AID 1126); details: small-molecule microarray binding, fluorescence 635 nm; higher = more signal;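 further: printed compound slides probed with Chrdl2 protein at 4 µg/mL for 1 h at 4 C; score merges 667 nm emission intensity with signal to noise over three replicate slides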
[8] = target: Concanavalin-A (Canavalia ensiformis) (UniProt P02866); test: ConA small-molecule binders, primary screen, artefact control for SMM control protein annotation, biochemical, small-molecule microarray, Alexa647 label, 635 nm (AID 1127); details: ConA-A647 binding fluorescence, higher = more signal;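 further: z combines 667 nm emission intensity with signal-to-noise across three replicate slides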
Chain of Concanavalin-A (Canavalia ensiformis) (P02866 whole entry, looked up): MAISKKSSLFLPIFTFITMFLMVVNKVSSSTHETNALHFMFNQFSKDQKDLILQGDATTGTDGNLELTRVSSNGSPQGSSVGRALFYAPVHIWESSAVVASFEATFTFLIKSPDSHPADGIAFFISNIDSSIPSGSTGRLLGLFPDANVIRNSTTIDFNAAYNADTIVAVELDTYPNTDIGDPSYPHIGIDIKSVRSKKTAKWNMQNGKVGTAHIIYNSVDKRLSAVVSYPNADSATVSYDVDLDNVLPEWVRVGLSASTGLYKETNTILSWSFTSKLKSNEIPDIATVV

Chain of Albumin (Bos taurus) (P02769 whole entry, looked up): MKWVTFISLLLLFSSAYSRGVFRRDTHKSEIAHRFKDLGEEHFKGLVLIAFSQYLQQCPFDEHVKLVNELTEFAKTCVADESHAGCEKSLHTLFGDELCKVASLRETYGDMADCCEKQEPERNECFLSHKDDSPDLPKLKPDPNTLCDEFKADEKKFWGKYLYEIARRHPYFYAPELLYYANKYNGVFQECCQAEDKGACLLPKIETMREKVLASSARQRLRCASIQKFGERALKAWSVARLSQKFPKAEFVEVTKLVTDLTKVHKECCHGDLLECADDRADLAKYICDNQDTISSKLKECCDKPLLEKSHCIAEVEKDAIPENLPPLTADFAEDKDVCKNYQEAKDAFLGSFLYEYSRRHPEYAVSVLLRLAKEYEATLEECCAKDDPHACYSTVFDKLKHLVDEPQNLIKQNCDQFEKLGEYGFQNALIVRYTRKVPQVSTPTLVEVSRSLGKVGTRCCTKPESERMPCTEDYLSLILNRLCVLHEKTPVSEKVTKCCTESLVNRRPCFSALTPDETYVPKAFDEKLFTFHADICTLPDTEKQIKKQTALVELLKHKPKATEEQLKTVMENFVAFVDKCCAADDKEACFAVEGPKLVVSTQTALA

| SMILES | composite z-score (Albumin (Bos taurus)) | composite Z-score [1] | composite z-score [2] | composite z-score [3] | composite z-score [4] | composite z-score [5] | composite z-score [6] | composite z-score (Sam68 (KHDRBS1)) | composite z-score [7] | composite z-score [8] |
| --- | --- | --- | --- | --- | --- | --- | --- | --- | --- | --- |
| O=C1OCCC=C[C@H]2OC34C=CCN(c5ccc(Cl)cc5)C(=O)[C@H]3N(CCCO)C(=O)[C@@H]4C12 (stereo not given in full) | -0.989 | -0.118 (inactive) | -0.237 | -0.186 | 0.268 | -0.714 | 0.27 | -1.21 | -0.406 | -0.295 |
| COC(=O)[C@]1(CCC(=O)OC(C)(C)C)N=C(c2ccc(OCCCO)cc2)O[C@@H]1c1ccccc1 | 0.0503 | 1.55 (inactive) | 0.0834 | 0.153 | 0.687 | 1.83 | 0.569 | -0.116 | -0.483 | 0.259 |
| O=C(O)[C@H]1C[C@H]2C(=O)N3CCC[C@H]3C(=O)N2[C@H]1c1ccc(O)cc1 | -2.04 | 0.0047 (inactive) | -0.368 | -0.176 | 0.545 | 0.193 | 0.107 | -0.132 | -1.49 | 0.298 |
| CC(=O)n1cc(C(O)C2C=CC3C(=O)NC(=O)C3N2Nc2ccccn2)c2ccccc21 (stereo not given) | 0.281 | -0.0662 (inactive) | -0.116 | -0.176 | 0.817 | 0.688 | 0.248 | 0.0906 | 0.549 | 0.551 |
| COc1ccc([Si](C)(C)[C@H]2[C@H](CCn3cc([C@H](O)c4ccccc4)nn3)O[C@@]3(C(=O)N(C)c4ccccc43)[C@@H]2C)cc1 | 0.179 | 0.235 (inactive) | -0.0057 | -0.0485 | 0.509 | 0.476 | -0.116 | 0.106 | -0.544 | -0.454 |
| COCCOC(=O)N1C(=O)[C@@]2(c3cc(C#CC4(O)CCCCCC4)ccc31)[C@H](C(=O)Nc1nc3ccccc3s1)[C@H]1C(=O)O[C@H](c3ccccc3)[C@H](c3ccccc3)N1[C@@H]2c1ccc(OCCO)cc1 | 0.345 | -0.245 (inactive) | 0.246 | -0.0009 | 0.503 | 0.541 | 0.324 | 1.3 | 0.637 | 1.1 |
| O=C1O[C@H](c2ccccc2)[C@H](c2ccccc2)N2[C@H]1[C@@H](C(=O)N1CCN(c3ncccn3)CC1)[C@]1(C(=O)Nc3ccc(C#CC4=CCCCC4)cc31)[C@H]2c1ccccc1OCCO | 0.28 | -0.0798 (inactive) | 0.503 | 0.123 | 0.491 | 1.88 | 1.19 | 1.28 | 0.646 | 1.16 |
| [N-]=[N+]=Nc1ccccc1C[C@]1(C(=O)N2CCCCC2)COC(c2ccc(OCCCO)cc2)=N1 | 0.715 | -0.218 (inactive) | 0.176 | -0.124 | 0.613 | 2.74 | 0.236 | 1.28 | -0.217 | 0.345 |
| COCCOC(=O)N1C(=O)[C@@]2(c3cc(C#CC4(O)CCCCCC4)ccc31)[C@H](C(=O)Nc1nc3ccccc3s1)[C@H]1C(=O)O[C@H](c3ccccc3)[C@H](c3ccccc3)N1[C@@H]2c1ccccc1OCCO | 0.306 | -0.129 (inactive) | -0.0647 | -0.162 | 0.598 | 1.73 | 0.233 | 1.3 | -0.0036 | 1.16 |
| C=CCC(OC(C)=O)[C@@H]1[C@@H](N(Cc2cc3ccccc3o2)C(=O)Cc2ccc(OC)cc2)c2cc(OCCCO)ccc2N1C(=O)c1ccc2ccccc2c1 (stereo not given in full) | 0.234 | 0.39 (inactive) | -0.0485 | -0.0652 | 0.386 | 0.13 | 0.16 | -0.427 | -0.257 | -0.439 |
| [N-]=[N+]=Nc1ccccc1C[C@@]1(C(=O)N2CCCCC2)N=C(c2ccc(OCCCO)cc2)O[C@@H]1c1ccccc1N=[N+]=[N-] | 0.998 | 0.203 (inactive) | 0.384 | 0.0564 | 0.299 | 1.33 | 0.158 | 1.32 | -0.501 | 1.12 |
| CCCCN1CC=CC23O[C@@H]4/C=C\CCCOC(=O)C4[C@H]2C(=O)N(CCCO)[C@@H]3C1=O (stereo not given in full) | -0.314 | 0.949 (inactive) | -0.229 | -0.18 | 0.939 | 1.28 | 1.82 | -0.158 | -0.824 | -1.4 |
| CN(C)CCCCCCNC(=O)[C@@H]1C[C@@H]2C(=O)N3CCC[C@H]3C(=O)N2[C@@H]1c1ccc(O)cc1 | -0.645 | 2.74 (inactive) | 0.488 | 0.119 | 0.738 | 2.77 | 1.47 | 1.31 | 1.43 | 1.16 |
| COc1cc(CO)cc(I)c1O[C@H]1C=C(C(=O)NCCO)C[C@@H](NC[C@@H]2CCCO2)[C@@H]1O | 0.0917 | -0.791 (inactive) | 0.105 | -0.14 | -0.0877 | -0.0856 | 0.696 | 1.16 | 0.0292 | 0.0446 |
| CC(C)(C)OC(=O)CC[C@@]1(C(=O)N2CCCCC2)N=C(c2ccc(OCCCO)cc2)O[C@@H]1c1ccccc1 | 0.962 | -0.317 (inactive) | 0.372 | -0.0659 | 0.781 | 2.59 | 0.796 | 1.29 | -0.409 | 0.719 |
| O=C(O)C1N=C(c2ccc(OCCCO)cc2)N(c2ccccc2)O1 (stereo not given) | 0.811 | 0.488 (inactive) | 0.0967 | -0.037 | 0.589 | 0.321 | -0.287 | 1.3 | 0.153 | 0.658 |

| SMILES | composite z-score (Albumin (Bos taurus)) | composite Z-score [1] | composite z-score [2] | composite z-score [3] | composite z-score [4] | composite z-score [5] | composite z-score [6] | composite z-score (Sam68 (KHDRBS1)) | composite z-score [7] | composite z-score [8] |
| --- | --- | --- | --- | --- | --- | --- | --- | --- | --- | --- |
| OCCCC1=CC(C2CC2)N(Cc2cccc(OC(F)(F)F)c2)CC1 (stereo not given) | 0.485 | 0.438 (inactive) | -0.284 | -0.177 | 0.783 | 0.421 | 0.833 | -0.441 | -0.106 | -0.807 |
| CCCCN1CC=CC23O[C@@H]4C=CCOC(=O)[C@@H]4[C@H]2C(=O)N(CCCCCCO)[C@@H]3C1=O (stereo not given in full) | -0.469 | 0.998 (inactive) | -0.182 | -0.187 | 0.95 | -0.275 | 0.456 | -0.821 | -1.83 | -1.24 |
| CC(C)[Si](C#CCCCC#N)(O[C@H](c1ccccc1)c1cn(Cc2cccc(Cl)c2)nn1)C(C)C | 0.588 | 1.02 (inactive) | 0.0871 | -0.11 | 0.442 | 0.79 | -0.192 | 1.3 | 0.841 | 0.0848 |
| COCCOC(=O)N1C(=O)[C@@]2(c3cc(C#CC4=CCCCC4)ccc31)[C@H](C(N)=O)[C@H]1C(=O)O[C@H](c3ccccc3)[C@H](c3ccccc3)N1[C@@H]2c1ccc(O)cc1 | 0.744 | -0.158 (inactive) | 0.116 | 0.117 | 0.433 | 1.83 | 0.322 | 1.3 | 0.302 | 1.11 |
| CN(C)CCCCCCNC(=O)[C@@H]1C[C@@H]2C(=O)N[C@@H](CCCC[N+](C)(C)C)C(=O)N2[C@@H]1c1ccc(O)cc1 | -0.793 | 1.56 (inactive) | 0.164 | -0.231 | 0.797 | 0.125 | 0.246 | 0.794 | 0.918 | 0.898 |
| O=C1O[C@H](c2ccccc2)[C@H](c2ccccc2)N2[C@H]1[C@@H](C(=O)NC[C@H](O)c1ccccc1)[C@]1(C(=O)Nc3ccc(C#CC4=CCCCC4)cc31)[C@H]2c1ccccc1OCCO | 0.395 | 0.0371 (inactive) | 0.0527 | -0.0614 | 0.343 | 1.32 | 0.522 | 1.32 | -0.0358 | 0.978 |
| C=C(CCCC)/C(=C/C[C@@H](OC(C)=O)c1cccc(OCCO)c1)c1cnc2ccccc2c1 | 0.0156 | 0.785 (inactive) | 0.0141 | -0.124 | 0.687 | 0.366 | -0.0843 | 0.788 | 0.777 | 0.606 |
| CC(C)(C)OC(=O)CC[C@]1(C(N)=O)N=C(c2ccc(OCCCO)cc2)O[C@H]1c1ccccc1 | 0.963 | 0.0933 (inactive) | 0.405 | 0.133 | 0.848 | 3.21 | 0.834 | 1.25 | -1.34 | 0.32 |
| COCCOC(=O)N1C(=O)[C@@]2(c3ccccc31)[C@H](c1ccc(OCCO)cc1)N1[C@H](c3ccccc3)[C@H](c3ccccc3)OC(=O)[C@H]1[C@@H]2C(=O)N1CCc2cc(OC)c(OC)cc2C1 | 0.642 | 0.158 (inactive) | 0.273 | -0.0021 | 0.641 | 2.4 | 1.43 | 1.28 | 0.584 | 1.16 |
| COC(=O)[C@@]1(Cc2ccccc2)[C@H]2c3cc(C(=O)N4CCCC4)n(Cc4ccc(O)c(OC)c4)c3C[C@H]2CN1C(=O)c1ccccc1 | 0.638 | -0.0662 (inactive) | 0.63 | 0.302 | 0.83 | 2.37 | 0.0364 | 0.008 | -1.62 | 0.284 |
| C=CCN1Cc2ccccc2[C@@H]2OC(c3ccc(OCCCO)cc3)=N[C@]2(CCS(=O)(=O)c2ccccc2)C1=O | -0.292 | 0.187 (inactive) | 0.233 | -0.0664 | 0.254 | 2.96 | 0.725 | 1.3 | 1.03 | 1.21 |
| COc1ccc([Si](C)(C)[C@H]2[C@H](CC(=O)N3CCC[C@H]3CO)O[C@@]3(C(=O)N(Cc4cccc(N5CCOC5=O)c4)c4ccccc43)[C@@H]2C)cc1 | -0.185 | -0.0054 (inactive) | -0.095 | -0.151 | 0.334 | 0.626 | 0.218 | 1.26 | 1.36 | 0.996 |
| C=C[C@H](C)[C@@H](OC(=O)Nc1ccc(SC)cc1)c1ccc(O)c2ccccc12 | 0.0219 | -0.552 (inactive) | 0.0636 | -0.0928 | 0.609 | 1.84 | 0.188 | 1.32 | 1.13 | 1.02 |
| [N-]=[N+]=Nc1ccccc1[C@H]1OC(c2ccc(OCCCO)cc2)=N[C@@]1(Cc1ccccc1)C(=O)N1CCOCC1 | 1.05 | 1.39 (inactive) | 0.223 | 0.132 | 0.523 | 2.89 | 1.09 | 1.29 | 0.311 | 1.14 |
| CCCCCCCCCCC(O)C1C=CC2C(=O)NC(=O)C2N1Nc1ccc(Cl)cc1Cl (stereo not given) | 0.145 | -0.383 (inactive) | -0.0288 | -0.077 | 0.442 | 1.66 | 0.192 | -0.0789 | 0.0425 | 0.248 |
| N#Cc1ccc(C(O)C2C=CC3C(=O)N(c4ccccc4)C(=O)C3N2Nc2ccccc2F)cc1 (stereo not given) | 1.01 | -0.187 (inactive) | 0.173 | -0.0771 | 0.675 | 1.99 | 0.555 | 0.864 | -0.284 | 0.883 |
